IL-2 act = activates IL-2 in a cell-based reporter assay; activation, % (series mostly up to about 46 µM); hit rate 0.065% among 360,000; IL-2 activation reporter assay, cell-based qHTS; stimulated with anti-CD3/CD4/CD28 beads; in transgenic mouse T cells; in the data active = activation above about 50%; inconclusive = mostly about 30% to 49%
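First, unstimulated transgenic mouse T cells were exposed to compound for 60 min. Next, anti-CD3/anti-CD4-coated beads with anti-CD28 were added. Finally, after 18 h at 37 degrees C, EGFP and DsRed were imaged.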
Integrin act MD = activators of alpha7 integrin expression for muscular dystrophy. hit rate 0.064% among 350,000. AID 624291. Potency, µM (top dose mostly 38.3 µM), most hits filed as activators. alpha7betagal myoblasts, beta-gal FDG fluorescence, 48 h; note: nearly all actives have a fitted effect of over 60% in size
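Alpha7betagal+/- myoblasts (passage 13) were plated 16-24 hr, then exposed to compounds (1:260 dilution of DMSO stock) for 48 hours at 37C. After MPER lysis, β-galactosidase reporter activity was read as FDG fluorescence (ex 480/em 540) after 30 minutes.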
Chronic BCR inh = chronic active BCR signaling inhibition | ABC-DLBCL IkBa-CBG/CBR reporter, luminescence ratio, 4 h | Potency, µM (titrated, usually from 46.1 µM), actives largely listed as inhibitors | hit rate 0.05% among 340,000; active = well fitted inhibition curve with a large enough effect in the signal ratio, with a control signal flat, not every such curve was filed as active; inconclusive = small, poorly fitted or top-dose-only effect, or effect the other way, or a change in a side signal; the % refers to the signal ratio
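TMD8 human ABC-DLBCL cells with doxycycline-inducible IκBα–green luciferase fusion and unfused red luciferase, in 0.5% FBS medium; compounds up to 46 uM, 4 h at 37C. Green/red luminescence ratio, filter-overlap corrected, fitted to concentration-response curves.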
Nrf2 ARE act = Nrf2 pathway activation | AREc32 ARE-luciferase reporter (MCF7-derived line), luminescence, 24 h | Potency, µM (highest dose often 46.1 µM), actives largely listed as activators | hit rate 0.31% among 410,000 | AID 624171; note: nearly all actives have a fitted effect of over 65% in size
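Steps: seed AREc32_Fluc cells (1000/well, 5% FBS OPTI-MEM); incubate overnight at 37 deg C; add 23 nL compound; incubate 24 hr; add Steady-Glo; hold 30 min RT; read luminescence.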
N370S GC mod = inhibits or activates N370S mutant glucocerebrosidase; P04062; N370S GC spleen homogenate, 4MU-glucoside fluorescence; Potency, µM (doses to about 59.4 µM), most hits filed as inhibitors; hit rate 0.092% among 330,000
BRCA1 expr up = activators of BRCA1 expression; MCF7-BRCA1-FFLuc reporter, luminescence, 48 h; response scale: scaled: vehicle 0%, 10 µM genistein 100%; Potency, µM (series often up to 46.1 µM), hits mostly activators; hit rate 1.1% among 380,000; note: nearly all actives have a fitted effect of over 80% in size
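First, MCF7-BRCA1-FFLuc cells (2000/well) attach for 2 h; next, compounds are pin-added and incubated 48 h at 37 °C; finally, luciferase reagent is added and luminescence read after 15 min.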
Of the large screens only hits and unclear results are named; the others gave an inactive call. The list is not random: actives were taken first. Their share in the collection is about 1.4%. Unless noted, calls come from the whole dose curve; as a rule, active = well fitted curve in the direction sought with a large enough effect; inconclusive = small, poorly fitted or top-dose-only effect, or another doubt; inactive = no such curve, though single readings can be large; an effect the other way counts as inactive or inconclusive.

COc1ccc(N(CC(=O)NN=C2CCN(C)CC2)S(=O)(=O)c2ccccc2)c(OC)c1	none
COc1ccc(CCNC(=O)c2nn(C)c3c2CS(=O)(=O)c2ccccc2-3)cc1OC	Integrin act MD 4.5µM
C=CCN(C(=O)C1CSC2(C)CCC(=O)N12)c1nc(-c2ccccc2)cs1 (centres undefined)	Chronic BCR inh inconclusive, N370S GC mod inconclusive
COc1ccc(CN(Cc2ccccc2)C(=O)c2ccco2)cc1COc1ccc(NC(C)=O)cc1	none (no result: IL-2 act, Integrin act MD, Chronic BCR inh, Nrf2 ARE act, N370S GC mod)
O=C(OCc1cccc(F)c1)c1ccc2c(c1)-c1ccccc1C2=O	BRCA1 expr up 11.2µM
Cc1cc(C)cc(Oc2cc(NC(=O)c3cn(C)nc3C)cc([N+](=O)[O-])c2)c1	none
CC1(C)CC(=O)C2=C(C1)Oc1nc3ccccc3cc1C2C(C#N)C#N (centres undefined)	Chronic BCR inh inconclusive, Nrf2 ARE act 7.1µM (no result: N370S GC mod)
OC(c1ccc(-c2ccccc2)cc1)c1ncc(-c2ccccc2Cl)[nH]1 (centres undefined)	none (no result: Integrin act MD, Chronic BCR inh, N370S GC mod)
Fc1ccc(CSc2ccc(-c3ccco3)nn2)cc1	BRCA1 expr up 7.08µM
COC(=O)c1c(NC(=O)c2ccco2)sc(C(=O)N(C)C)c1C	Chronic BCR inh inconclusive, Nrf2 ARE act 13µM
O=C(CSc1nnc(NC2CCCCC2)s1)Nc1ccc2c(c1)C(=O)c1ccccc1C2=O	BRCA1 expr up 4.5µM
CCOC(=O)c1ccc(OS(=O)(=O)c2ccccc2)c(OC)c1	Chronic BCR inh inconclusive, BRCA1 expr up 5.6µM
CC[C@H](C)[C@H](NC(=O)[C@H](Cc1ccc(O)cc1)NC(=O)[C@@H](NC(=O)[C@@H](N)CCCN=C(N)N)C(C)C)C(=O)N[C@@H](Cc1cnc[nH]1)C(=O)N1CCC[C@H]1C(=O)N[C@@H](Cc1ccccc1)C(=O)O	none (no result: IL-2 act, Integrin act MD, Chronic BCR inh, Nrf2 ARE act, BRCA1 expr up)
C/C=C(/C)C(=O)OC1C(OC(C)=O)[C@@]2(CO)C(O)C[C@@]3(C)C(=CCC4[C@@]5(C)CCC(OC6OC(C(=O)O)[C@@H](O[C@@H]7OC(CO)C(O)C(O)C7O)C(O)[C@H]6O[C@@H]6OC(CO)C(O)C(O)C6O)[C@](C)(CO)C5CC[C@@]43C)C2CC1(C)C (some centres undefined)	N370S GC mod 16µM (no result: IL-2 act, Integrin act MD, Chronic BCR inh, Nrf2 ARE act, BRCA1 expr up)
Cc1nc(NCc2ccco2)nc2c1C(=O)CC(C)C2 (centres undefined)	Nrf2 ARE act 2µM
O=C1/C(=C/c2cccc(Br)c2)SC(=S)N1CCC(=O)N(CCO)c1ccccc1	Chronic BCR inh inconclusive, Nrf2 ARE act 13µM
Brc1ccc(/C=C2\C=Cc3ccccc32)cc1	none (no result: IL-2 act, Integrin act MD, Chronic BCR inh, Nrf2 ARE act, N370S GC mod)
CNC(=O)COC(=O)/C=C/c1ccco1	none
CN(N=Nc1ccc([N+](=O)[O-])cc1)c1ccccc1	Chronic BCR inh inconclusive, BRCA1 expr up 3.5µM
Oc1cccc(/C=C/c2ccc3cccc(O)c3n2)c1	Chronic BCR inh inconclusive, Nrf2 ARE act 4.5µM
O=C(c1ccc(F)cc1)N1CCC(c2ccccc2)C1 (centres undefined)	Chronic BCR inh inconclusive, BRCA1 expr up 6.3µM
Cc1ccc(NC(=O)CSc2nnc(-c3ccccc3)n2C)cc1	none (no result: IL-2 act, Integrin act MD, Chronic BCR inh, Nrf2 ARE act, N370S GC mod)
CC(=O)Oc1c(Cl)cc(Cl)cc1/C=C/c1ccc2ccccc2n1	Integrin act MD inconclusive, Chronic BCR inh inconclusive, Nrf2 ARE act 13µM
CCCC1(C)Nc2ccccc2-c2nc3ccccc3n21 (centres undefined)	BRCA1 expr up 8.9µM
O=C(Nc1ccc(Cl)cc1)N1CCC(c2ccccc2)C1 (centres undefined)	Chronic BCR inh inconclusive, BRCA1 expr up inconclusive
CCN(CC)C(=S)SCC(=O)c1ccccc1	BRCA1 expr up 7.9µM
Cc1cc(C)n2nc(-c3ccco3)nc2n1	Nrf2 ARE act 12.6µM
c1ccc(OCCNc2ccn3nc(-c4ccccc4)cc3n2)cc1	BRCA1 expr up inconclusive (no result: Integrin act MD, Chronic BCR inh, N370S GC mod)
COc1ccc(Nc2nc(CC(C)=O)ns2)cc1	BRCA1 expr up 10µM
CC(Oc1ccccc1)C(=O)Nc1cccc(-c2cn3cccnc3n2)c1 (centres undefined)	none (no result: IL-2 act, Integrin act MD, Chronic BCR inh, N370S GC mod, BRCA1 expr up)
COc1cc(C(C(=O)NC2CCCCC2)N(C(=O)c2snc(C(N)=O)c2N)c2ccc(C)cc2)ccc1O (centres undefined)	Integrin act MD 7.9µM, Chronic BCR inh inconclusive
Cn1c2ccccc2c(=O)c2cc(C#CC3(O)CCCCC3)ccc21	Chronic BCR inh inconclusive, N370S GC mod inconclusive
COc1cccc(Nc2nc(CC(C)=O)ns2)c1	BRCA1 expr up 11.2µM
Cc1cc(C(=O)COC(=O)c2ccc(F)cc2F)c(C)n1C1CC1	Chronic BCR inh inconclusive (no result: N370S GC mod)
O=c1c2c3c(sc2ncn1/N=C/c1ccco1)CCCC3	none
Cc1cc(-c2ccc(C)c(S(=O)(=O)N3CCN(c4ccccn4)CC3)c2)on1	none
Cc1ccc(C(=O)Nc2cccc(-c3cnc4ccccc4n3)c2)cc1	none
O=C(Cn1nnc(-c2ccccc2F)n1)N1CCCCC1	BRCA1 expr up 8.91µM
O=C(NCCCn1ccnc1)/C(=C/c1cccs1)NC(=O)c1ccco1	Integrin act MD 8.9µM, Chronic BCR inh inconclusive
O=C(Cc1cccs1)NCc1cccc(Cl)c1	BRCA1 expr up 13µM
CC1CC(C)CN(C(=O)COC(=O)/C=C/c2cccc([N+](=O)[O-])c2)C1 (centres undefined)	none
COCC(=O)Nc1c(C(=O)Nc2cccc(OC)c2)oc2ccccc12	BRCA1 expr up inconclusive
CCN(Cc1ccccc1)S(=O)(=O)c1ccc(C(=O)N(CCCN(C)C)c2nc3cc(C)cc(C)c3s2)cc1	Chronic BCR inh inconclusive, N370S GC mod 14µM
O=C(N/N=C/c1ccco1)Nc1ccccc1	Chronic BCR inh inconclusive, Nrf2 ARE act inconclusive, N370S GC mod inconclusive, BRCA1 expr up 6.3µM
O=c1oc(CCCO)cc2ccc(/C=C/c3cccc([N+](=O)[O-])c3)cc12	BRCA1 expr up 6.3µM (no result: N370S GC mod)
O=C(/C=C/c1cccs1)c1ccc(NC(=O)c2cccc(Br)c2)cc1	Chronic BCR inh inconclusive, BRCA1 expr up 11.2µM
O=C1CC(C(=O)Nc2ccccc2)S/C(=N\N=C\c2ccco2)N1 (centres undefined)	Chronic BCR inh inconclusive, Nrf2 ARE act inconclusive
COc1cc(/C=C(\C#N)c2nc3ccc(C)cc3[nH]2)cc([N+](=O)[O-])c1O	Integrin act MD inconclusive, Chronic BCR inh inconclusive, BRCA1 expr up 7.1µM
O=C(COc1ccc(F)cc1Br)NCc1nnc2ccccn12	none (no result: N370S GC mod)
COc1ccc(Cl)c(-c2cc(C(=O)Nc3ccc(F)cc3)[nH]n2)c1	none (no result: Integrin act MD, Chronic BCR inh, N370S GC mod)
O=C(CSc1ncccn1)NCc1cccc(Cl)c1	BRCA1 expr up 11µM
COc1cccc(-c2cnc(C(O)c3ccccc3)[nH]2)c1 (centres undefined)	BRCA1 expr up 11.2µM (no result: Integrin act MD, Chronic BCR inh, N370S GC mod)
CS(=O)(=O)NCCCNc1ccc(C(F)(F)F)cc1[N+](=O)[O-]	none
O=C(CCl)NCCCN(C(=O)C(Cl)Cl)c1ccc([N+](=O)[O-])cc1	Chronic BCR inh inconclusive, Nrf2 ARE act 11µM
O=C(CN1CCN(c2ccccc2)CC1)Nc1cccc([N+](=O)[O-])c1	none
Cc1cn(C)c(CC(=O)Nc2cccc(C#N)c2)c1C(=O)O	none (no result: IL-2 act, Integrin act MD, N370S GC mod, BRCA1 expr up)
CNC(=O)c1cnc2sc(N3CCC(C)CC3)nn2c1=O	none (no result: IL-2 act, Integrin act MD, Chronic BCR inh, N370S GC mod, BRCA1 expr up)
Cn1c2ccccc2c(=O)c2cc(C#Cc3ccccn3)ccc21	Nrf2 ARE act inconclusive, N370S GC mod inconclusive, BRCA1 expr up inconclusive

High-throughput results deposited in PubChem by National Center for Advancing Translational Sciences (NCATS).
